Data published in ChEMBL document CHEMBL4513135, “CO-ADD screening of IQOG CSIS (Spain) compounds”.
Where “and” joins values, the source holds several entries; their conditions need not be identical. Identical values can stand only once. Results with a measured potency or affinity are listed apart.

Assays:
Staphylococcus aureus = settings: Concentration 32 ug.mL-1, ASSAY_TEST Inhibition of Bacterial Growth, detection method Absorption (OD600), MEDIA CAMHB, plate type 384well, NBS, CORNING #3640, time 18 hr
Escherichia coli = settings: Concentration 32 ug.mL-1, ASSAY_TEST Inhibition of Bacterial Growth, detection method Absorption (OD600), MEDIA CAMHB, plate type 384well, NBS, CORNING #3640, time 18 hr

| SMILES | Inhibition (Staphylococcus aureus) [%] | Inhibition (Escherichia coli) [%] | Inhibition (Staphylococcus aureus; 32 ug/mL) | Inhibition (Escherichia coli; 32 ug/mL) |
| --- | --- | --- | --- | --- |
| CCOC(=O)c1c(C)nc(NC2CCN(Cc3ccccc3)CC2)c(C#N)c1-c1ccccc1 | 43.62 | -5.95 | – | – |
| Cc1nn(-c2ccccc2)c2ncn3nc(-c4ccccc4)nc3c12 | 11.88 | 13.25 | – | – |
| COc1cc(C2C(C#N)=C(N)Oc3ccc4ccccc4c32)ccc1O (stereo unspecified) | 37.28 | -11.46 | – | – |
| N#Cc1c(Cl)nc(Sc2ccccc2)c(C#N)c1-c1ccccc1 | 3.48 | -17.27 | – | – |
| C#CCN(C)Cc1cc2cc(OCc3ccc(OC)c4ncccc34)ccc2n1C | 3.95 | -18.67 | – | – |
| O=C(NNCc1c[nH]c2ccccc12)c1cccc2ccccc12 | -2.49 | 3.58 | – | – |
| COc1nc(Cl)c(C#N)c(-c2ccccc2)c1C#N | 35.41 | -14.05 | – | – |
| N#Cc1c(N)nc(N2CCOCC2)c(C#N)c1-c1ccccc1 | 7.58 | 0.53 | – | – |
| CN(N=O)C(=O)NC1(C(=O)O)CC1c1ccccc1 (stereo unspecified) | 15 | 11.14 | – | – |
| COc1ccc(CNNC(=O)c2cc3ccccc3[nH]2)cc1 | 2.37 | -1.53 | – | – |
| Cc1ccc(C2c3c(nc4c(c3N)CCCC4)Oc3ccc4ccccc4c32)cc1 (stereo unspecified) | 10.92 | -5.39 | – | – |
| CSC1=NC2(CC2c2ccccc2)C(=O)N1C (stereo unspecified) | -3.53 | -1.26 | – | – |
| COc1nc(N)c(C#N)c(-c2ccccc2)c1C#N | 26.81 | -3.07 | – | – |
| N#Cc1c(N)nc(O)c(C#N)c1-c1ccccc1 | 4.47 | -25.59 | – | – |
| CCOC(=O)N/N=C/c1ccccc1 | -2.34 | -1.06 | – | – |
| C#CCN(C)Cc1cc2cc(OCCCC3CCN(Cc4ccc(OC)c5ncccc45)CC3)ccc2n1C | 8.98 | -14.67 | – | – |
| Cl.N#Cc1c(N)nc(NCCO)c(C#N)c1-c1ccccc1 | 32.81 | -7.39 | – | – |
| N#CC1(Br)C(=N)Oc2ccc3ccccc3c2C1c1ccccc1 (stereo unspecified) | – | – | 27.29% and 36.87% | -8.37% and -7.39% |
| CCOC(=O)C1=C(C)OC(N)=C(C#N)C1c1ccco1 (stereo unspecified) | 7.79 | -14.37 | – | – |

| SMILES | Inhibition (Staphylococcus aureus) [%] | Inhibition (Escherichia coli) [%] | Inhibition (Staphylococcus aureus; 32 ug/mL) | Inhibition (Escherichia coli; 32 ug/mL) |
| --- | --- | --- | --- | --- |
| CCOC(=O)c1c(C)nc2nc3c(c(N)c2c1-c1ccc(OC)cc1)CCCCCC3 | 3.19 | -20.4 | – | – |
| Cl.ClCCCCN1CCCCC1 | 1.62 | -1.96 | – | – |
| C#CCN(C)Cc1cc2cc(OCCCC3CCN(C(=O)OC(C)(C)C)CC3)ccc2n1C | 10.44 | 14.28 | – | – |
| CC(C(=O)O)c1c[nH]c2ccccc12 (stereo unspecified) | 5.61 | 8.04 | – | – |
| COc1cccc(C2C(C#N)=C(N)Oc3[nH]nc(C)c32)c1 (stereo unspecified) | 6.27 | 6.61 | – | – |
| COc1cccc(C2C(C#N)=C(N)Oc3c2ccc2ccccc32)c1 (stereo unspecified) | 23.52 | -8.01 | – | – |
| COc1ccc2cc(C=O)c(Cl)nc2c1 | 17.7 | 25.34 | – | – |
| CCOC(=O)c1cc2cc(OC(=O)Oc3ccc([N+](=O)[O-])cc3)ccc2[nH]1 | 13.73 | -33.4 | – | – |
| Nc1ccccc1C(=O)N/N=C/c1c[nH]c2ccccc12 | 7.31 | 5.27 | – | – |
| CCOC(=O)c1c(C)nc(N)c(C#N)c1-c1cccs1 | 5.52 | -18.22 | – | – |
| Nc1c2c(nc3c1C(c1ccc(O)cc1)c1c(ccc4ccccc14)O3)CCCC2 (stereo unspecified) | 9.54 | 9.35 | – | – |
| CC(C)C(=O)N/N=C/c1c[nH]c2ccccc12 | 10.48 | 9.69 | – | – |
| N#Cc1c(N)nc(NC2CCN(Cc3ccccc3)CC2)c(C#N)c1-c1ccccc1 | 33.89 | -2.79 | – | – |
| O=C1OC(c2ccccc2)=NC1=Cc1ccc([N+](=O)[O-])cc1 | 5.7 | 7.71 | – | – |
| COc1ccc2cc(C3C4=C(CC(C)(C)CC4=O)Oc4nc5c(c(N)c43)CCC5)c(Cl)nc2c1 (stereo unspecified) | 18.17 | 11.31 | – | – |
| COc1ccccc1[C@H]1c2c(ccc3ccccc23)O/C(=N\Br)[C@@]1(Br)C#N | 33.19 | 14.2 | – | – |
| CN(C)c1cccc(C(=O)c2cccc(N(C)C)c2)c1 | 23.31 | 7.89 | – | – |
| Cn1cc(/C=C2\NC(=S)NC2=O)c2ccccc21 | 2.93 | 3.35 | – | – |
| CC(=O)C(=Cc1ccccc1)C(=O)O[C@H]1C[C@H](C)CC[C@H]1C(C)C | 27.78 | 14.92 | – | – |
